In PubChem BioAssay (NCATS):
Inconclusive results are not listed. Values without a mark were called inactive. Activity calls are given as the source filed them. The call rests on the fitted dose curve; in most records, active means well fitted inhibition curve with a large enough effect; inconclusive means small, poorly fitted or top-dose-only effect; inactive means flat fitted curve, though single readings scatter.
On the % scale 0 is the no-effect control and ±100 the full control effect.

These molecules were tested on KB-3-1 (assay: Cytotoxic Profiling of Annotated Libraries Using Quantitative High-Throughput Screening (AID 1296008; further: nearly all actives have a fitted effect of over 60% in size)). Conditions: Five cell lines viability, CellTiter-Glo ATP luminescence, 48-72 h; max response: stronger effect = lower value.
Method in brief: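 Cells exposed to compounds for 48 or 72 hr at 37 degrees Celsius. Viability read as ATP-coupled luminescence with CellTiter-Glo after 10 min at room temperature.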
Molecule `COc1ccc(/C=C/C(=O)O[C@@H]2[C@@H](O)[C@H](C)O[C@@H](OC3C4C=COC(O[C@@H]5O[C@H](CO)[C@@H](O)[C@H](O)[C@H]5O)C4C4(CO)OC34)[C@@H]2O)cc1OC` (stereo not given in full) has a max response of -0.119%. `CC(=O)OCC1=C[C@H](O)[C@@H]2C(C(=O)O)=CO[C@@H](O[C@@H]3O[C@H](CO)[C@@H](O)[C@H](O)[C@H]3O)[C@H]12` gave a max response of -1.91%. Molecule `COC(=O)[C@@]1(O)C=CC[C@@H]2[C@@]3(C)C[C@@H](c4ccoc4)OC(=O)[C@H]3CC[C@]21C` has a max response of 0.0207%. `O=C(NCC(=O)N1CC[C@H](NC2CCC(O)(c3ccc(-c4ncccn4)cn3)CC2)C1)c1cccc(C(F)(F)F)c1` (stereo not given in full) was tested, and the outcome was “inactive”. `CC1=CC(=O)C2C(C)(C)CCCC2(C)C12CCC1(COC(=O)C1)O2` (stereo not given) was tested, and the max response was 5.32%. `CC(C)(O)C1CCC2(C)C3C(O)C4C(C13)C42CO` (stereo not given) gave a max response of 9.17%. `C[C@@H]1CC[C@]2(C)C(C[C@@H](O)[C@H](O)[C@]23CO3)[C@@]1(C)CCc1ccoc1` (stereo not given in full) was tested, and the max response was 7.33%. `O=C(O)C[C@H]1CCC(=O)[C@@H]1C/C=C\CCOC1OC(CO)C(O)C(O)C1O` (stereo not given in full) gave a max response of 1.25%. With `C=CCc1ccc(O[C@@H]2O[C@H](CO)[C@@H](O)[C@H](O)[C@H]2O)c(OC)c1` the outcome was “inactive”. `CC1OC(OC2C(O)C(C(=O)O)OC(OC3CCC4(C)C(CCC5(C)C4C=CC4=C6CC(C)(C)CC(O)C6(C)CCC45C)C3(C)C)C2OC2OCC(O)C(O)C2O)C(O)C(O)C1O` (stereo not given) gave a max response of 1.62%.
